Bioassay records from PubChem.
Shown are actives, neighbours in structure and some others; about 19% of the full set was active somewhere.
Cycloheximide cs: counter-screen for Shiga toxin inhibitors: cycloheximide protein synthesis inhibition | cell reporter, cycloheximide protein synthesis inhibition counterscreen | max response, % | hit rate 12% among 300,000 | AID 2314; in the data active = max response mostly above about 13%, no sharp cut-off; inactive = mostly below about 14%; also: read at 38.3 µM for the half of the compounds with a filed dose; 0% is about no effect
Shiga toxin inh: blocks Shiga toxin action in Vero cells; hit rate 9.2% among 290,000; inhibition, % at 38.7 µM; Vero cells, Shiga toxin protein synthesis inhibition reporter; in the data active = inhibition mostly above about 28%, no sharp cut-off; inactive = mostly below about 43%; also: 0% is about no effect
Pf growth 48h: inhibits P. falciparum growth in the first generation, 48 h. Potency, µM (titrated, usually from 28.7 µM), for the others: at the highest dose activity change, negative = inhibition, actives largely listed as inhibitors. AID 504832. P. falciparum luciferase growth in erythrocytes, 48 h. hit rate 5.9% among 310,000; also: potency is read from the fitted curve at half-maximal effect; % is scaled to controls: 0 for no effect and ±100 for the full control effect
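Firefly luciferase activity from engineered P. falciparum reports growth; inhibitors lower the luminescent signal. Cultures contained 2% hematocrit erythrocytes at 0.1% final parasitemia.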
Lassa entry inh: Lassa virus entry inhibition | Lassa virus pseudotype entry inhibition, cell reporter | Potency, µM (top dose mostly 37.9 µM), for inactives: top-dose activity change, negative = inhibition, most hits filed as inhibitors | hit rate 1.2% among 300,000 | AID 540256; calls by dose curve; tested in HEK293 cells; also: potency is read from the fitted curve at half-maximal effect; % is scaled to controls: 0 for no effect and ±100 for the full control effect; nearly all actives have a fitted effect of over 50% in size
MARV entry inh: blocks Marburg virus binding to or entry into cells. hit rate 1.8% among 300,000. Marburg virus pseudotyped entry inhibition, cell reporter. Potency, µM (titrated, usually from 37.8 µM), for the others: at the top dose activity change, negative = inhibition, actives largely listed as inhibitors. AID 540276; calls by dose curve; tested in HEK293 cells; also: potency is read from the fitted curve at half-maximal effect; % is scaled to controls: 0 for no effect and ±100 for the full control effect
Pf growth 96h: P. falciparum growth inhibition at 96 hour, primary screen for plastid delayed-death inhibitors; P. falciparum luciferase reporter growth, 96 h; Potency, µM (doses to about 28.7 µM), inactives show top-dose activity change, negative = inhibition, hits mostly inhibitors; hit rate 6.9% among 320,000; AID 504834; also: potency is read from the fitted curve at half-maximal effect; % is scaled to controls: 0 for no effect and ±100 for the full control effect
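Readout is luminescence from an integrated firefly luciferase in P. falciparum. Red cells, 2% hematocrit and 0.05% parasitemia final, were cultured with compound through two parasite generations (96 hours) at 37 C, 5% CO2.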
* marks the source's active call; other numbers are inactive results; i = inactive; ? = inconclusive; · = no result shown; [ ] = another dose, or the depositor's remark. Unless noted, calls follow the shape of the dose curve; as a rule, active = well fitted inhibition curve with a large enough effect; inconclusive = small, poorly fitted or top-dose-only effect, or another doubt; inactive = no such curve, though single readings can be large or run the other way.

SMILES | Cycloheximide cs | Shiga toxin inh | Pf growth 48h | Lassa entry inh | MARV entry inh | Pf growth 96h
Cc1nc(Nc2nc3ccccc3o2)nc2c1CCC2 | 30.3* | 49.5 | -10.6% | ? | 7.3µM* | 76.2%
COC(=O)[C@H](CC(C)C)NC(=O)NC1CCCCC1C (some centres undefined) | -2.3 | -9.9 | 5.9% | -25.5%[14.3 µM] | 2.8% | ·
CC(C)NC(=S)N=Nc1c(O)[nH]c2ccc(C(C)C)cc12 | -2.2 | 0.5 | 8.28µM* | · | -2.6% | ?
Cc1n[nH]c(C)c1CCCOc1ccccc1 | 6.3 | -2.9 | · | 13.5% | ? | 62.6%
CN1CCN(CCOc2cccc(Cl)c2)CC1 | 7.7 | 8.2 | 67.9% | 30.2% | 7.5% | 10.4µM*
Nc1cc(=O)[nH]c(SCC(=O)Nc2cccc(S(=O)(=O)N3CCCCCC3)c2)n1 | · | · | · | 1.4% | -7.9% | ·
Cc1cc(C(=O)COC(=O)c2ccc(O)cc2O)c(C)n1-c1ccc(OC(F)F)cc1 | · | · | 9.28µM* | ? | 7.94µM* | ?
Cc1ccc2nc(-c3ccc(NC(=O)COCC(=O)O)cc3)sc2c1 | 55.9* | 49.8* | 108.8% | -4.7% | -8.3%[46.1 µM] | 105.6%
O=C(CCN1CCN(c2ccccc2)CC1)Nc1ccc2c(c1)OCO2 | -0.5 | 1.2 | ? | 4.0% | -0.6% | 16.1%
CCC(C(N)=NCCc1ccc(OC)c(OC)c1)c1ccccc1 (centres undefined) | -2.4 | -6.6 | 9.9% | · | · | 2.8%
C#CCOCCOCCOCCNc1nc(N2CCOCC2)nc(N2CCN(C(=O)[C@H](CCCCN)n3cc([C@@H](N)C(C)CC)nn3)CC2)n1 (some centres undefined) | -0.8 | -4.1 | 17.6% | · | · | 33.5%
COc1ccc2c(c1OC)C(C1c3c(cc4c(c3OC)OCO4)CCN1C)OC2=O (centres undefined) | -0.5 | 6.4 | ? | -23.7% | ? | ?
N=c1c2c(n(Cc3ccc([N+](=O)[O-])cc3)c3c1CCC3)CCCC2 | -2.5 | -10.3 | ? | -7.7% | ? | 10.4µM*
COC(=O)c1sc(N2C(=O)C(=O)/C(=C(/O)c3ccc(C)cc3)C2c2ccco2)nc1C (centres undefined) | 1.3 | -3.5 | 7.6% | 9.1% | -6.8%[46.1 µM] | 39.5%
CC(C)(C)n1nnnc1C(c1ccncc1)N(Cc1ccccc1)Cc1ccco1 (centres undefined) | 6.9 | 8.3 | 13.1µM* | 7.6% | ? | ·
COc1cc(NC(=O)c2cc(-n3cnnc3)ccc2Cl)cc(OC)c1 | -5.2 | -7.9 | 1.8% | -19.8% | 16.1% | 13.1µM*
COc1ccc(/C=c2\s/c(=C(/C#N)C(=O)NCc3ccco3)n(-c3ccccc3)c2=O)cc1 | 3.3 | 19.7 | -0.4% | 5.2% | -3.1% | 29.9%
Cc1c(NC(=O)c2cc(-n3cnnc3)ccc2Cl)cccc1-c1nc2ccccc2s1 | 23.1* | 36.9* | 44.0% | 1.4% | ? | 60.0%
COc1ccc(CCNC(=O)COC(=O)c2ccc(C)s2)cc1OC | · | · | -24.5% | · | · | ?
CCCCN(C)C(=O)CCCc1c[nH]c2ccccc12 | 17.5* | 42.3* | ? | 5.1% | ? | 13.6%
O=C(O)c1ccc(N(c2ccccc2)c2ccccc2)cc1 | 1.0 | -1.5 | 3.7% | -1.3% | -5.4% | 15.3%
CCOc1ccc(/C=C/C(=O)Nc2ccc3nc(N(CC)CC)cc(C)c3c2)cc1OC | · | · | · | ? | 11.2µM* | ·
CCCCSc1nc2c(=O)[nH][nH]c(=O)c2n1Cc1ccccc1 | -0.9 | -10.4 | -3.0% | -7.0% | 8.4% | -12.3%
c1ccc(CN2CCN(c3nc4ccccc4c4ccccc34)CC2)cc1 | 1.7 | -11.5 | · | -19.3% | -21.1% | ·
Cn1nnnc1SC(C(=O)Nc1ccc(F)cc1)c1ccccc1 (centres undefined) | -0.9 | -4.3 | -19.1% | 19.8% | -19.3%[46.1 µM] | 1.4%
SMILES | Cycloheximide cs | Shiga toxin inh | Pf growth 48h | Lassa entry inh | MARV entry inh | Pf growth 96h
Cc1ccc(NC(=O)CN(C)S(=O)(=O)c2cccs2)c(Br)c1 | 35.9* | 84.5* | 51.6% | ? | 29.5%[46.1 µM] | -10.3%
Cc1ncc(CC(=O)n2cc(C(=O)c3cc(F)ccc3O)cn2)s1 | 33.8* | 45.2* | 18.7% | 23.1% | 11.0% | 51.8%
Cn1ccc(C(=O)Oc2ccc(C(=O)Nc3ccc(F)cc3F)cc2)n1 | 26.1* | 53.0 | i | 24.2% | 0.1% | 9.3%
CCCCCOC(=O)NCC(O)c1ccccc1 (centres undefined) | 67.8* | 85.9* | 167.2% | -2.4% | -7.6% | 411.3%
NNC(=O)c1ccc(Cn2cc(Br)cn2)o1 | 27.2* | 61.0* | 26.2% | · | · | 34.9%
CC(C)C(c1nnnn1Cc1ccc(F)cc1)N1CCN(Cc2ccc3c(c2)OCO3)CC1 (centres undefined) | -6.8 | -14.3 | ? | ? | 12.6µM* | ?
COc1ccc(OC)c(-c2nnc(-c3ccc(C)o3)o2)c1 | 35.9* | 74.7 | 10.4µM* | 15.1% | 3.8% | 183.1%
CCCCCCC(=O)Nc1cc2c(C)cc(=O)oc2cc1C | -0.2 | 5.3 | 10.2% | 34.7% | 5.9% | 27.3%
Nc1c(C(=O)NC2CCCC2)c2nc3ccccc3nc2n1N | 70.5* | 43.1* | -1.1% | ? | -9.2% | 295.4%
Cc1nc2ccccc2c2oc(C(=O)N3CCN(C(=O)c4ccco4)CC3)cc12 | -4.4 | 21.0 | ? | · | -1.2% | ?
CNC(=O)c1ccsc1NC(=O)c1ccc2c(c1)CCCC2 | 23.4* | 34.9 | 132.7% | ? | ? | 162.7%
COc1ccc(Br)cc1CN(C)C(=O)C1=CC=CN2CCS(=O)(=O)N=C12 | · | · | · | -20.4% | 12.3% | ·
O=C(Cc1cccs1)N/N=C/C=C/c1ccccc1 | 25.4* | 58.7* | 95.6% | 2.9% | 20.3% | 0.0%
COc1ccc(-c2nc(CS(=O)(=O)CC(=O)NC3CCCCCC3)c(C)o2)cc1 | -1.3 | -6.2 | 12.3% | · | · | ?
O=C(O)c1cnc(-c2ccccc2)nc1C(F)(F)F | -2.3 | -18.4 | -2.4% | 14.5% | 4.8%[46.1 µM] | ?
COC(=O)c1c(NC(=O)Cc2ccccc2)sc(C)c1C | 2.4 | -4.2 | · | 13.5% | 7.4% | 3.7%
O=C(Nc1cccc2c1CCCC2)c1ccccc1F | 22.5* | 44.1 | 6.1% | 6.3% | 9.4% | ?
CCCn1c(SCC(=O)Nc2cccc(S(=O)(=O)NC3=NCCCCC3)c2)nc2ccccc2c1=O | -5.2 | -10.5 | 8.28µM* | -22.5% | ? | 6.57µM*
CC(C)c1ccc(CNCCCSc2ncccn2)cc1 | 1.0 | -11.3 | 5.2% | · | · | 13.1µM*
O=C(CN1C(=O)C2CC=CCC2C1=O)Nc1nc2ccc(F)cc2s1 (centres undefined) | 21.4 | 17.3 | 24.5% | -1.3% | -4.6% | 9.2%
O=C(NCC1(N2CCCCC2)CCCCC1)c1cccc(S(=O)(=O)Nc2ccc(F)cc2)c1 | · | · | 8.28µM* | · | · | ?
O=c1c2c3c(sc2n2cnnc2n1C1CCCCC1)CCC3 | -3.4 | 4.5 | 8.2% | · | · | ?
O=[N+]([O-])c1ccc(N2CCN(CCOc3nonc3-c3ccccc3)CC2)c(Cl)c1 | 14.9 | -3.2 | 9.7% | -6.8% | 1.9% | ?
COc1ccccc1NC(=O)Cn1nc(C(F)(F)F)c2c1CCCC2 | -3.4 | 2.6 | 13.7% | -23.9% | 12.2% | 2.08µM*
Cc1ccc(NC(=O)Nc2ccon2)cc1Cl | 28.1* | 50.2* | 51.5% | · | · | -11.5%
CCOC(=O)C1=C(NC(=S)NC(=O)c2ccccc2)c2ccccc2CC1(C)CC (centres undefined) | 9.3 | 26.5 | -9.8% | 2.06µM* | 5.8µM* | ?
O=C(Nc1c(F)cc(F)cc1Br)c1cccnc1 | -1.7 | 26.9 | -6.2% | -19.2% | 2.7% | 50.1%
CN(C)c1oc(-c2ccccc2Cl)nc1P(=O)(c1ccccc1)c1ccccc1 | -3.8 | -14.0 | · | 9.1% | ? | 11.7µM*
COC(=O)/C=C1/S/C(=N/NC(=O)c2ccc(OC)cc2)NC1=O | 1.8 | 28.1 | 4.7% | ? | ? | ?
